Assays:
Assay in all cases: yeast three-hybrid, YBZ-1, SC-Leu-His + 0.5 mM 3-AT, 4 days
Details in all cases: tags: N-Gal4 AD-HA kept; label: inside an RPR1-promoter hybrid RNA with tandem MS2 sites; ssRNA
[1] = target: PUM1 PUF domain R5-FHC (Homo sapiens, UniProt Q14671 828-1176, C1007F;R1008H;Q1011C)
Procedure, shortened: (§1)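 Pumilio-1 PUF domain libraries, randomized at the three base-contacting residues of each repeat, were co-expressed with matching RNA elements from a centromeric plasmid in strain YBZ-1, which carries a LexA–MS2 coat fusion and a HIS3 reporter. Transformants grew for four days on SC-Leu (input) or on SC-Leu-His + 0.5 mM 3-AT (selection), and the repeat regions were PCR-amplified and Illumina-sequenced. The interaction score is the log change in variant frequency from input to selection. That logarithm is base 2, with a pseudocount of 1 where a variant was absent.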

[2] = target: PUM1 PUF domain R1-KSV (Homo sapiens, UniProt Q14671 828-1176, S863K;R864S;Q867V)
Procedure, shortened: as §1

[3] = target: PUM1 PUF domain R3-VWP (Homo sapiens, UniProt Q14671 828-1176, C935V;R936W;Q939P)
Procedure, shortened: as §1

[4] = target: T1, PUM1 PUF domain R6-RFA (Homo sapiens, UniProt Q14671 828-1176, N1043R;Y1044F;Q1047A)
T1 sequence: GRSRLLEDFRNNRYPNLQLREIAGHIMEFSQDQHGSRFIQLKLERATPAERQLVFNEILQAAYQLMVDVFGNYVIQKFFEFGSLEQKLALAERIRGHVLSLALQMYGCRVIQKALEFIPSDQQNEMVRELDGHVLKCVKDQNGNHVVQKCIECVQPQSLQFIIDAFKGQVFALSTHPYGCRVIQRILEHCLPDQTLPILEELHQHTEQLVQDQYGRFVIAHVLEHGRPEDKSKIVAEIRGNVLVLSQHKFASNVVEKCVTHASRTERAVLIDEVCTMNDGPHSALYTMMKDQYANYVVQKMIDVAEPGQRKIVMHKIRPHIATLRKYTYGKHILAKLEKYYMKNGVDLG
Procedure, shortened: as §1

[5] = target: PUM1 PUF domain R4-DWV (Homo sapiens, UniProt Q14671 828-1176, N971D;H972W;Q975V)
Procedure, shortened: as §1

[6] = target: PUM1 PUF domain R3-MYH (Homo sapiens, UniProt Q14671 828-1176, C935M;R936Y;Q939H)
Procedure, shortened: as §1

[7] = target: PUM1 PUF domain R8-VWR (Homo sapiens, UniProt Q14671 828-1176, N1122V;Y1123W;Q1126R)
Procedure, shortened: as §1

[8] = target: PUM1 PUF domain R2-NRW (Homo sapiens, UniProt Q14671 828-1176, Y900R;Q903W)
Procedure, shortened: as §1

[9] = target: PUM1 PUF domain R8-IFM (Homo sapiens, UniProt Q14671 828-1176, N1122I;Y1123F;Q1126M)
Procedure, shortened: as §1

[10] = target: PUM1 PUF domain R7-KFW (Homo sapiens, UniProt Q14671 828-1176, S1079K;N1080F;E1083W)
Procedure, shortened: as §1

Sequence: GGCUAGAACUAGUGGAUCCCCCGGCGCCCGGCGGCUCGAGCCCGGGUAAGUGUGAAUAGUCUGCAUGCCGCCGGGCGCCAUGCCUGCAGGUCGACUCUAGAAAACAUG
- binding signal [1]: 3.55 log2 enrichment (interaction score)

Sequence: GGCUAGAACUAGUGGAUCCCCCGGCGCCCGGCGGCUCGAGCCCGGGUAAGUGUAAAUUGUCUGCAUGCCGCCGGGCGCCAUGCCUGCAGGUCGACUCUAGAAAACAUG
- binding signal [2]: 2.75 log2 enrichment (interaction score)

Sequence: GGCUAGAACUAGUGGAUCCCCCGGCGCCCGGCGGCUCGAGCCCGGGUAAGUGUAAUUAGUCUGCAUGCCGCCGGGCGCCAUGCCUGCAGGUCGACUCUAGAAAACAUG
- binding signal [3]: 3.12 log2 enrichment (interaction score)

Sequence: GGCUAGAACUAGUGGAUCCCCCGGCGCCCGGCGGCUCGAGCCCGGGUAAGUGUAAAUGGUCUGCAUGCCGCCGGGCGCCAUGCCUGCAGGUCGACUCUAGAAAACAUG
- binding signal [2]: 1.55 log2 enrichment (interaction score)

Sequence: GGCUAGAACUAGUGGAUCCCCCGGCGCCCGGCGGCUCGAGCCCGGGUAAGUGUUAAUAGUCUGCAUGCCGCCGGGCGCCAUGCCUGCAGGUCGACUCUAGAAAACAUG
- binding signal [1]: 4.26 log2 enrichment (interaction score)

Sequence: GGCUAGAACUAGUGGAUCCCCCGGCGCCCGGCGGCUCGAGCCCGGGUAAGUGAAAAUAGUCUGCAUGCCGCCGGGCGCCAUGCCUGCAGGUCGACUCUAGAAAACAUG
- binding signal [4]: 1.03 log2 enrichment (interaction score)

Sequence: GGCUAGAACUAGUGGAUCCCCCGGCGCCCGGCGGCUCGAGCCCGGGUAAGUGUAUAUAGUCUGCAUGCCGCCGGGCGCCAUGCCUGCAGGUCGACUCUAGAAAACAUG
- binding signal [5]: 6.48 log2 enrichment (interaction score)

Sequence: GGCUAGAACUAGUGGAUCCCCCGGCGCCCGGCGGCUCGAGCCCGGGUAAGUGUAAAUAGUCUGCAUGCCGCCGGGCGCCAUGCCUGCAGGUCGACUCUAGAAAACAUG
- binding signal [6]: 3.93 log2 enrichment (interaction score)
- binding signal [7]: 4.37 log2 enrichment (interaction score)
- binding signal [3]: 7.08 log2 enrichment (interaction score)
- binding signal [8]: 6.69 log2 enrichment (interaction score)
- binding signal [4]: 4.04 log2 enrichment (interaction score)

Sequence: GGCUAGAACUAGUGGAUCCCCCGGCGCCCGGCGGCUCGAGCCCGGGUAAGCGUAAAUAGUCUGCAUGCCGCCGGGCGCCAUGCCUGCAGGUCGACUCUAGAAAACAUG
- binding signal [9]: 2.25 log2 enrichment (interaction score)
- binding signal [7]: 4.44 log2 enrichment (interaction score)

Sequence: GGCUAGAACUAGUGGAUCCCCCGGCGCCCGGCGGCUCGAGCCCGGGUAAGUCUAAAUAGUCUGCAUGCCGCCGGGCGCCAUGCCUGCAGGUCGACUCUAGAAAACAUG
- binding signal [10]: 3.75 log2 enrichment (interaction score)

— article PMC8384837, “Expanding the binding specificity for RNA recognition by a PUF domain”
